In PubChem BioAssay (Tox21):
Unmarked numbers belong to inactive results. Inconclusive results are not listed. Entries that show only a call come without a potency. The source made the active and inactive calls. Calls come from the whole dose curve; as a rule, active = well fitted curve in the direction sought with a large enough effect in the repeat runs; inconclusive = weak or mixed curves; inactive = no such curve, though single readings can be large; an effect the other way counts as inactive or inconclusive.

How the values were obtained:
[1] = qHTS RealTime-Glo MT Cell Viability Assay in HEK293 cells - 16 hour (AID 1224872); note: nearly all actives have a fitted effect of over 50% in size; note: potency is the fitted concentration of half-maximal effect
How it was run: (§1)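 HEK293 cells were seeded at 600 cells/well together with NanoLuc luciferase and cell-permeant prosubstrate, preincubated 5 h at 37 C/5% CO2, then given compound in DMSO by pintool. Luminescence from viable-cell prosubstrate reduction was read repeatedly over 40 h.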

[2] = qHTS RealTime-Glo MT Cell Viability Assay in HepG2 cells - 8 hour (AID 1224873); note: nearly all actives have a fitted effect of over 55% in size
How it was run: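 HepG2 cells mixed with RealTime-Glo MT reagents (NanoLuc plus cell-permeant prosubstrate) were seeded at 600 cells/well, incubated 5 h at 37 C/5% CO2, then pinned with compounds in DMSO; nonlytic luminescence tracked viability during 40 h treatment.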

[3] = A CellTox Green Cytotoxicity Assay to monitor cytotoxicity in HEK293 cells - 24 hour (AID 1224875); note: series mostly up to about 77 µM; nearly all actives have a fitted effect of over 45% in size
How it was run: (§2)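 Tox21 screen in HEK293: membrane-impermeant cyanine dye fluoresces on binding dead-cell DNA; compound pinned 5 h post-seeding, plates held at 37 C, signal read repeatedly through 40 h.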

[4] = qHTS RealTime-Glo MT Cell Viability Assay in HepG2 cells - 32 hour (AID 1224877); note: nearly all actives have a fitted effect of over 55% in size
How it was run: (§3)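 HepG2 cells were seeded at 600 cells/well together with NanoLuc luciferase and a cell-permeant prosubstrate, preincubated 5 h at 37 C/5% CO2, then pin-dosed with compounds in DMSO. Nonlytic luminescence from viable cells was read at each time point.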

[5] = A CellTox Green Cytotoxicity Assay to monitor cytotoxicity in HepG2 cells - 24 hour (AID 1224878); note: nearly all actives have a fitted effect of over 45% in size; note: potency is the fitted concentration of half-maximal effect
How it was run: (§4)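 Measurements at 0, 8, 16, 24, 32 and 40 h of treatment captured CellTox Green fluorescence in HepG2 cells that had been co-plated with reagent and preincubated 5 h at 37 C/5% CO2.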

[6] = A CellTox Green Cytotoxicity Assay to monitor cytotoxicity in HepG2 cells - 40 hour (AID 1224879); note: nearly all actives have a fitted effect of over 40% in size; note: potency is the fitted concentration of half-maximal effect
How it was run: as §4

[7] = A CellTox Green Cytotoxicity Assay to monitor cytotoxicity in HEK293 cells - 32 hour (AID 1224881); note: nearly all actives have a fitted effect of over 40% in size; note: potency is the fitted concentration of half-maximal effect
How it was run: as §2

[8] = A CellTox Green Cytotoxicity Assay to monitor cytotoxicity in HepG2 cells - 0 hour (AID 1224882); note: nearly all actives have a fitted effect of over 35% in size
How it was run: as §4

[9] = A CellTox Green Cytotoxicity Assay to monitor cytotoxicity in HepG2 cells - 32 hour (AID 1224883); note: nearly all actives have a fitted effect of over 50% in size; note: potency is the fitted concentration of half-maximal effect
How it was run: as §4

[10] = A CellTox Green Cytotoxicity Assay to monitor cytotoxicity in HEK293 cells - 8 hour (AID 1224884); note: nearly all actives have a fitted effect of over 35% in size
How it was run: as §2

[11] = qHTS RealTime-Glo MT Cell Viability Assay in HepG2 cells - 16 hour (AID 1224885); note: nearly all actives have a fitted effect of over 50% in size
How it was run: as §3

[12] = qHTS RealTime-Glo MT Cell Viability Assay in HEK293 cells - 24 hour (AID 1224886); note: nearly all actives have a fitted effect of over 50% in size; note: potency is the fitted concentration of half-maximal effect
How it was run: as §1

[13] = qHTS RealTime-Glo MT Cell Viability Assay in HEK293 cells - 8 hour (AID 1224887); note: nearly all actives have a fitted effect of over 50% in size; note: potency is the fitted concentration of half-maximal effect
How it was run: (§5)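 HEK293 + NanoLuc + prosubstrate, 600 cells/well; 5 h, 37 C/5% CO2; compound 23 nL in DMSO by pintool; 37 C; luminescence read at 0, 8, 16, 24, 32 and 40 h time points.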

[14] = A CellTox Green Cytotoxicity Assay to monitor cytotoxicity in HEK293 cells - 16 hour (AID 1224888); note: nearly all actives have a fitted effect of over 35% in size
How it was run: as §2

[15] = qHTS RealTime-Glo MT Cell Viability Assay in HepG2 cells - 0 hour (AID 1224889); note: nearly all actives have a fitted effect of over 50% in size; note: potency is the fitted concentration of half-maximal effect
How it was run: as §3

[16] = qHTS RealTime-Glo MT Cell Viability Assay in HEK293 cells - 40 hour (AID 1224874); conditions: RealTime-Glo luminescence; max response: hits give low values; note: nearly all actives have a fitted effect of over 50% in size; note: potency is the fitted concentration of half-maximal effect
How it was run: as §5

[17] = qHTS RealTime-Glo MT Cell Viability Assay in HEK293 cells - 0 hour (AID 1224880); note: nearly all actives have a fitted effect of over 45% in size; note: potency is the fitted concentration of half-maximal effect
How it was run: as §5

[18] = A CellTox Green Cytotoxicity Assay to monitor cytotoxicity in HepG2 cells - 16 hour (AID 1224876); note: nearly all actives have a fitted effect of over 45% in size; note: potency is the fitted concentration of half-maximal effect
How it was run: as §4

[19] = A CellTox Green Cytotoxicity Assay to monitor cytotoxicity in HepG2 cells - 8 hour (AID 1224890); note: nearly all actives have a fitted effect of over 45% in size
How it was run: as §4

Compound	Potency [1]	Potency [2]	Potency [3]	Potency [4]	Potency [5]	Potency [6]	Potency [7]	Potency [8]	Potency [9]	Potency [10]	Potency [11]	Potency [12]	Potency [13]	Potency [14]	Potency [15]	max response [16] [%]	Potency [17]	Potency [18]	Potency [19]	Potency [16]
CN1CCC(=C2c3ccccc3CCc3sccc32)CC1	inactive	inactive	inactive	inactive	23.9 µM (active)	23.9 µM (active)	inactive	inactive	23.9 µM (active)	inactive	inactive	inactive	inactive	inactive	inactive	–	–	–	–	–
CCCCOc1cc(C(=O)OCCN(CC)CC)ccc1N	inactive	inactive	–	–	–	–	–	–	–	–	inactive	inactive	inactive	inactive	inactive	-18	inactive	–	–	–
CCOC(=O)C1=C(C)NC(C)=C(C(=O)OC)C1c1cccc([N+](=O)[O-])c1 (stereo not drawn)	–	–	inactive	–	inactive	inactive	inactive	inactive	inactive	inactive	–	–	–	inactive	7.56 µM (active)	–	5.35 µM (active)	inactive	inactive	–
CN1CCC(=C2c3ccccc3C=Cc3ccccc32)CC1	inactive	inactive	inactive	–	–	26.8 µM (active)	inactive	inactive	26.8 µM (active)	inactive	inactive	inactive	inactive	inactive	–	–	inactive	–	inactive	–
CC(C)(C)c1cc(CCC(=O)OCC(COC(=O)CCc2cc(C(C)(C)C)c(O)c(C(C)(C)C)c2)(COC(=O)CCc2cc(C(C)(C)C)c(O)c(C(C)(C)C)c2)COC(=O)CCc2cc(C(C)(C)C)c(O)c(C(C)(C)C)c2)cc(C(C)(C)C)c1O	inactive	inactive	inactive	inactive	–	inactive	inactive	inactive	inactive	inactive	–	inactive	inactive	inactive	inactive	0.256	inactive	–	inactive	–
Cc1cccc(C(C)(C)C)c1O	inactive	inactive	–	inactive	inactive	–	–	inactive	–	–	–	inactive	inactive	inactive	inactive	-2.49	–	–	–	–
Cc1cccc(Oc2ccccc2)c1	–	inactive	inactive	inactive	–	47.8 µM (active)	inactive	inactive	–	inactive	inactive	47.8 µM (active)	inactive	inactive	inactive	–	inactive	inactive	inactive	47.8 µM (active)
COCCCCCCCCOCCC[Si](C)(O[Si](C)(C)C)O[Si](C)(C)C	–	inactive	inactive	–	inactive	21.9 µM (active)	–	inactive	21.9 µM (active)	inactive	inactive	2.45 µM (active)	inactive	inactive	inactive	–	inactive	inactive	–	2.75 µM (active)
O=C(O)c1cn(C2CC2)c2cc(Cl)c(F)cc2c1=O	–	inactive	–	inactive	inactive	inactive	–	inactive	inactive	–	inactive	–	–	–	inactive	–	–	inactive	inactive	–
COc1ccc(OC)c(OC)c1	inactive	inactive	inactive	–	inactive	inactive	inactive	inactive	inactive	inactive	inactive	inactive	inactive	inactive	inactive	15.8	inactive	–	inactive	–
CC/C(=C\C(=N/O)C(N)=O)C(C)[N+](=O)[O-] (stereo not drawn)	inactive	inactive	–	inactive	–	inactive	inactive	inactive	inactive	inactive	inactive	–	inactive	inactive	inactive	22.3	inactive	inactive	inactive	–
O=C=NC1CCC(CC2CCC(N=C=O)CC2)CC1 (stereo not drawn)	inactive	inactive	–	–	–	inactive	54.9 µM (active)	inactive	inactive	inactive	inactive	inactive	inactive	inactive	inactive	–	inactive	inactive	inactive	–
CCCOc1ccc2nc(NC(=O)OC)[nH]c2c1	inactive	inactive	inactive	inactive	inactive	0.477 µM (active)	inactive	inactive	inactive	–	–	–	inactive	inactive	inactive	–	inactive	–	inactive	–
O=C(c1ccccc1)c1ccc2n1CCC2C(=O)O (stereo not drawn)	inactive	inactive	–	inactive	inactive	inactive	inactive	inactive	inactive	inactive	inactive	inactive	–	inactive	inactive	0.683	–	inactive	–	–
CCCCCCOC(=O)CCC	inactive	inactive	inactive	–	inactive	inactive	inactive	inactive	inactive	–	inactive	inactive	inactive	inactive	inactive	6.13	inactive	–	inactive	–
Oc1ccc(Cc2ccccc2)cc1	36 µM (active)	inactive	–	inactive	–	–	–	inactive	–	inactive	–	36 µM (active)	22.7 µM (active)	–	inactive	–	inactive	inactive	inactive	40.4 µM (active)
Cn1c(NCCN(CCO)CCCc2ccc([N+](=O)[O-])cc2)cc(=O)n(C)c1=O	inactive	inactive	inactive	inactive	inactive	inactive	inactive	inactive	inactive	inactive	–	inactive	inactive	inactive	inactive	-12.1	inactive	–	inactive	–
CCCCCCCC/C=C\CCCCCCCC(N)=O	–	inactive	–	inactive	24.5 µM (active)	34.7 µM (active)	–	inactive	–	inactive	inactive	–	–	inactive	inactive	–	–	–	inactive	–
COC(=O)C(C)=O	inactive	inactive	inactive	–	inactive	inactive	inactive	inactive	inactive	inactive	–	inactive	inactive	inactive	inactive	-0.909	–	–	inactive	–
CCCCCC(CO)CCC (stereo not drawn)	inactive	inactive	inactive	inactive	inactive	inactive	inactive	inactive	inactive	inactive	inactive	inactive	inactive	inactive	inactive	1.02	inactive	–	inactive	–
CC(C)c1ccc2c(C(C)C)cc(C(C)C)c(S(=O)(=O)O)c2c1	inactive	inactive	–	inactive	inactive	inactive	–	inactive	inactive	inactive	inactive	inactive	–	inactive	inactive	-12.5	–	inactive	inactive	–
COc1ccc2[nH]c(S(=O)Cc3ncc(C)c(OC)c3C)nc2n1 (stereo not drawn)	inactive	inactive	–	inactive	inactive	inactive	inactive	inactive	inactive	inactive	inactive	inactive	inactive	inactive	inactive	-17.3	inactive	inactive	inactive	–
C=Cc1c(C)c2cc3[nH]c(cc4nc(cc5nc(cc1[nH]2)C(C)=C5CCC(=O)O)C(CCC(=O)O)=C4C)c(C)c3C=C	inactive	inactive	–	–	inactive	inactive	inactive	inactive	inactive	inactive	inactive	inactive	–	inactive	inactive	-11.2	inactive	inactive	–	–
CN(C(=O)CCCOc1ccc2[nH]c(=O)ccc2c1)C1CCCCC1	–	inactive	inactive	inactive	inactive	inactive	inactive	inactive	inactive	–	inactive	–	–	inactive	inactive	–	inactive	inactive	inactive	–
N#Cc1cc2ccccc2c2ccccc12	inactive	inactive	–	inactive	inactive	inactive	inactive	inactive	inactive	inactive	inactive	inactive	inactive	inactive	inactive	-18.9	–	inactive	inactive	–
CCOC(=O)CC(=O)c1cc(F)c(Cl)nc1Cl	–	inactive	–	–	inactive	inactive	–	inactive	inactive	inactive	inactive	–	inactive	–	inactive	–	–	inactive	inactive	–
CCOC(=O)[C@H](CCc1ccccc1)N[C@H]1CCc2ccccc2N(CC(=O)O)C1=O	–	–	–	–	–	26.8 µM (active)	–	inactive	26.8 µM (active)	inactive	–	–	–	inactive	–	–	–	26.8 µM (active)	–	–
CC(=O)OC/C=C/c1ccccc1	inactive	inactive	inactive	–	inactive	inactive	inactive	inactive	inactive	inactive	inactive	inactive	inactive	inactive	inactive	5.43	inactive	inactive	inactive	–
CCN(CC)CCOc1ccc2c(c1)C(=O)c1cc(OCCN(CC)CC)ccc1-2	–	inactive	inactive	–	–	26.8 µM (active)	–	inactive	–	–	inactive	10.7 µM (active)	inactive	inactive	inactive	–	inactive	inactive	–	15.1 µM (active)
